± gives the standard deviation of the averaged measurements.
tested on: CHON-002; test: nucleolar normality score relative to DMSO (fraction of DMSO control); RPE1 is a non-cancer human cell line; higher = more normal nucleoli (less nucleolar stress)
Procedure: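 Selected screen hits were validated in hTERT lines (BJ5TA, CHON-002, RPE1) and cancer lines (DLD1, HCT116). Cells were immunostained for nucleolin and UBF and the nucleolar normality score was measured per field of view, with 4 fields per drug. Scores are normalized to each cell line's own DMSO control. Dose and time are not stated for this panel.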

SMILES | nucleolar normality score
CC[C@@]1(O)C(=O)OCc2c1cc1n(c2=O)Cc2cc3ccccc3nc2-1 [Camptothecin] | 0.38 ± 0.047
